# Laboratory results: PubChem BioAssay (NCATS)
# Unmarked numbers belong to inactive results. Results filed as inconclusive are left out. Where a call stands in place of a potency, no number is given. The source made the active and inactive calls. Calls come from the whole dose curve; as a rule, active = well fitted curve in the direction sought with a large enough effect; inconclusive = small, poorly fitted or top-dose-only effect, or another doubt; inactive = no such curve, though single readings can be large; an effect the other way counts as inactive or inconclusive.
# Legend:
# [1] = tested on: Zika virus NS2B-NS3 protease (linked construct); experiment: Primary screen NINDS Rhodamine qHTS for Zika virus inhibitors (AID 1347160); note: nearly all actives have a fitted effect of over 55% in size
# How it was run: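 Kinetic fluorescence (Ex 480 nm, Em 540 nm) over 15 min with 1.5 microM Rhodamine110 peptide and 25 nM linked protease.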
# [2] = qHTS to identify inhibitors of the type 1 interferon - major histocompatibility complex class I in skeletal muscle: primary screen against the NCATS Mechanism Interrogation Plate v5.0 (MIPE) Libary (AID 1347411); note: nearly all actives have a fitted effect of over 65% in size; note: potency is the fitted concentration of half-maximal effect
# How it was run: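 Cells were genome-edited human myoblasts carrying a HiBit tag on endogenous HLA-B. They were treated with IFN-beta (4.0 ng/ml) and titrated compounds (top 46 uM) for 24 hrs before lytic HiBiT detection.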
# [3] = qHTS to identify inhibitors of the type 1 interferon - major histocompatibility complex class I in skeletal muscle: primary screen against the NCATS LOPAC collection (AID 1347405);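 note: lytic HiBiT luminescence reporting HLA-B protein level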; note: potency is the fitted concentration of half-maximal effect
# How it was run: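 Cells: C25cl48 human myoblasts, HiBiT-tagged HLA-B*08:01, stimulated with IFN-beta 4.0 ng/ml. Compounds are titrated 1:4.3 over 7 points from 46 uM final and incubated 24 hrs; endogenous MHC class I is quantified by HiBiT lytic luminescence.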
# [4] = qHTS for inhibitors of adenylyl cyclases using a fission yeast platform: a pilot screen against the NCATS LOPAC library (AID 1347410)
# How it was run: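 S. pombe CHP2027 (AC9-GNAS-PDE4D2) carrying PKA-repressed fbp1-GFP, incubated 18 h at 30C in EMM with LOPAC compounds at up to 57 uM. GFP gain-of-signal read by laser scanning cytometry; DMSO negative control.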
# [5] = biological target: Calcium and integrin-binding protein 1 (Homo sapiens) (UniProt Q99828); experiment: Validation qHTS for Identification of Calcium Integrin Binding protein 1 (CIB1) Competitor (AID 1508618)
# How it was run: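 Displacement of FITC-alphaIIb peptide (100 nM) from CIB1-GST (1 uM) is monitored by polarization in quantitative HTS format; buffer carries 5 mM CaCl2 and 125 mM NaCl at pH 7.4, incubations are at room temperature.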
# [6] = tested on: Zika virus NS2B-NS3 protease (unlinked complex); experiment: Primary screen GU Rhodamine qHTS for Zika virus inhibitors: Unlinked NS2B-NS3 protease assay (AID 1347159); note: nearly all actives have a fitted effect of over 60% in size
# How it was run: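 A qHTS format was used, with compound concentrations ranging up to 114 microM. Each compound was preincubated with 25 nM NS2B-NS3 protease, and the substrate was then added at 1.5 microM. Curves were fitted with a 4-parameter Hill model.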
# [7] = biological target: Protein phosphatase 1D (Homo sapiens) (UniProt O15297); experiment: RapidFire Mass Spectrometry qHTS Assay for Modulators of WT P53-Induced Phosphatase 1 (WIP1) (AID 1347424);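 note: amount of dephosphorylated VEPPL-S-QETFS peptide product formed by WIP1; series mostly up to about 63 µM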
# How it was run: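 10 nM WIP1 + cpd, 1 h RT; + 2 uM VEPPL-pS-QETFS, 5 min RT; stop 0.5% formic acid; labelled product standard 1 uM; RapidFire MS. Buffer 50 mM Tris pH 7.5, 30 mM MgCl2, 1 mM TCEP.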
# [8] = biological target: Protein phosphatase 1D (Homo sapiens) (UniProt O15297); experiment: Rhodamine-PBP qHTS Assay for Modulators of WT P53-Induced Phosphatase 1 (WIP1) (AID 1347425)
# How it was run: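 5 nM WIP1 + 10 uM Rh-PBP, 50 mM Tris pH 7.5, 30 mM MgCl2, 1 mM TCEP, 0.1 mM EGTA, BSA; cpds pinned, 1 hr RT; + 10 uM phosphopeptide; fluorescence 1-min reads x 11 min; delta = f1 - f0.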
# [9] = Primary qHTS for inhibitors of La Crosse Virus (LACV) - induced cell death in SH-SY5Y cells (AID 1508616);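 note: top concentration of the series differs between compounds; higher means more rescue of cells from virus-induced death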
# How it was run: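 Readout was luminescence from ATPLite 1step added after a 6-day LACV infection (0.01 MOI) of SH-SY5Y cells that had received pin-transferred compound 24 hr after seeding.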
# [10] = Confirmatory screen NINDS Rhodamine qHTS for Zika virus inhibitors (AID 1347161);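 note: purified Zika NS2B-NS3 protease with linked NS2B cofactor domain and Rhodamine110 peptide substrate; series mostly up to about 110 µM; nearly all actives have a fitted effect of over 60% in size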
# How it was run: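 Aprotinin served as in-plate control. Conditions: 25 nM linked NS2B-NS3, pH 8.0 Tris buffer, titrated compounds, 15 min preincubation and 15 min reaction with 1.5 microM Rhod110 substrate at room temperature.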
# [11] = biological target: Lysine-specific demethylase 5B (Homo sapiens) (UniProt Q9UGL1); experiment: Optimization screen for KDM5B Histone Demethylases FDH coupled qHTS against the LOPAC library (AID 1347166)
# How it was run: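 KDM5BDeltaAP (200nM final) preincubated 10 min with compound, then 12.5uM H3K4Me3, 25uM a-ketoglutarate, ascorbate, Fe(II), NAD+ and FDH added; 50mM HEPES pH 7.5, 0.01% Tween-20. NADH fluorescence (340/450 nm) change over 30 min, room temperature.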
# [12] = Vero cells viability qHTS for Zika virus inhibitors (AID 1347167)
# How it was run: (§1)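 Compounds were tested in concentration series on cells grown in DMEM containing 4% FBS. After 24 to 48 hours, cellular ATP was measured by luminescence with CellTiter Glo.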
# [13] = HepG2 cells viability qHTS for Zika virus inhibitors (AID 1347168)
# How it was run: as §1
# [14] = Tertiary RLuc qRT-PCR qHTS assay for Zika virus inhibitors (AID 1347169); note: top concentration of the series differs between compounds; nearly all actives have a fitted effect of over 55% in size
# How it was run: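 Vero cells (1,000/well) infected with recombinant ZIKV-RLuc (Cambodian) at MOI 1-2 after compound addition, 48-72 hrs at 37 degrees C. Live-cell Renilla luciferase substrate added; luminescence read after 1-1.5 hrs.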
# [15] = qHTS to identify inhibitors of the type 1 interferon - major histocompatibility complex class I in skeletal muscle: primary screen against the NCATS Pharmaceutical Collection (AID 1347407);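 note: luminescence of HiBiT knocked into endogenous HLA-B as interferon-induced MHC class I level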
# How it was run: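 Immortalized human myoblasts (C25cl48) with HiBiT knocked into endogenous HLA-B*08:01 were stimulated with 4.0 ng/ml IFN-beta and treated with compounds ([…] top 46 uM) for 24 hrs at 37 C. HiBiT lytic luminescence read.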
# [16] = Validation qHTS assay for inhibitors of Activation Induced Cytidine Deaminase (AID): UDG Counterscreen signal (AID 1347427)
# How it was run: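 Counterscreen read of UDG activity (2 U/mL, 4/3x) in the FRET deamination format with AID (1 uM, 4/3x), DJC20/DJC23 substrates (250 nM, 4x), 4 h at room temperature. NaOH stop, fluorescence at 560 ex/665 em.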
# [17] = biological target: Single-stranded DNA cytosine deaminase (Homo sapiens) (UniProt Q9GZX7); experiment: Validation qHTS assay for inhibitors of Activation Induced Cytidine Deaminase (AID): AID signal (AID 1347429)
# How it was run: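 In this coupled qHTS, AID deaminates a FRET-labelled ssDNA substrate in the presence of UDG over 4 hr at room temperature. Compounds span up to 114 uM final.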
# Chain of Protein phosphatase 1D (Homo sapiens) (O15297 whole entry, looked up): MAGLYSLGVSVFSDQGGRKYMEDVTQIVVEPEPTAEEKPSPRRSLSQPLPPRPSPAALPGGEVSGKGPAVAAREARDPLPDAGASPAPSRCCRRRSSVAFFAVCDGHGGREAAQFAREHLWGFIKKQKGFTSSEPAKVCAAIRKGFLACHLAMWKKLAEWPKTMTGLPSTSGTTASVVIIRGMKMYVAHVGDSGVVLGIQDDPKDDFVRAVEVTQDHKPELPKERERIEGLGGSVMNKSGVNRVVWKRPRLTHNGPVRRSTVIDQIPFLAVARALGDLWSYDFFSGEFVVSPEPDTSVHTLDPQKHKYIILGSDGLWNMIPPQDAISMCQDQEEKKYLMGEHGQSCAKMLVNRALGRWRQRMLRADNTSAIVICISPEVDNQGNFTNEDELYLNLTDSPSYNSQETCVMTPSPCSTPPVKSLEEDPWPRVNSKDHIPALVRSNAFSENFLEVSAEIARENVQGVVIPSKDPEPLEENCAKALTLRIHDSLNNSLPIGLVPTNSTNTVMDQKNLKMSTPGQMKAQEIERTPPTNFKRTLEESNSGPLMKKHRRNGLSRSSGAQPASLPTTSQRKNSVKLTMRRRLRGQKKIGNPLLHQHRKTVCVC
# Chain of Lysine-specific demethylase 5B (Homo sapiens) (Q9UGL1 whole entry, looked up): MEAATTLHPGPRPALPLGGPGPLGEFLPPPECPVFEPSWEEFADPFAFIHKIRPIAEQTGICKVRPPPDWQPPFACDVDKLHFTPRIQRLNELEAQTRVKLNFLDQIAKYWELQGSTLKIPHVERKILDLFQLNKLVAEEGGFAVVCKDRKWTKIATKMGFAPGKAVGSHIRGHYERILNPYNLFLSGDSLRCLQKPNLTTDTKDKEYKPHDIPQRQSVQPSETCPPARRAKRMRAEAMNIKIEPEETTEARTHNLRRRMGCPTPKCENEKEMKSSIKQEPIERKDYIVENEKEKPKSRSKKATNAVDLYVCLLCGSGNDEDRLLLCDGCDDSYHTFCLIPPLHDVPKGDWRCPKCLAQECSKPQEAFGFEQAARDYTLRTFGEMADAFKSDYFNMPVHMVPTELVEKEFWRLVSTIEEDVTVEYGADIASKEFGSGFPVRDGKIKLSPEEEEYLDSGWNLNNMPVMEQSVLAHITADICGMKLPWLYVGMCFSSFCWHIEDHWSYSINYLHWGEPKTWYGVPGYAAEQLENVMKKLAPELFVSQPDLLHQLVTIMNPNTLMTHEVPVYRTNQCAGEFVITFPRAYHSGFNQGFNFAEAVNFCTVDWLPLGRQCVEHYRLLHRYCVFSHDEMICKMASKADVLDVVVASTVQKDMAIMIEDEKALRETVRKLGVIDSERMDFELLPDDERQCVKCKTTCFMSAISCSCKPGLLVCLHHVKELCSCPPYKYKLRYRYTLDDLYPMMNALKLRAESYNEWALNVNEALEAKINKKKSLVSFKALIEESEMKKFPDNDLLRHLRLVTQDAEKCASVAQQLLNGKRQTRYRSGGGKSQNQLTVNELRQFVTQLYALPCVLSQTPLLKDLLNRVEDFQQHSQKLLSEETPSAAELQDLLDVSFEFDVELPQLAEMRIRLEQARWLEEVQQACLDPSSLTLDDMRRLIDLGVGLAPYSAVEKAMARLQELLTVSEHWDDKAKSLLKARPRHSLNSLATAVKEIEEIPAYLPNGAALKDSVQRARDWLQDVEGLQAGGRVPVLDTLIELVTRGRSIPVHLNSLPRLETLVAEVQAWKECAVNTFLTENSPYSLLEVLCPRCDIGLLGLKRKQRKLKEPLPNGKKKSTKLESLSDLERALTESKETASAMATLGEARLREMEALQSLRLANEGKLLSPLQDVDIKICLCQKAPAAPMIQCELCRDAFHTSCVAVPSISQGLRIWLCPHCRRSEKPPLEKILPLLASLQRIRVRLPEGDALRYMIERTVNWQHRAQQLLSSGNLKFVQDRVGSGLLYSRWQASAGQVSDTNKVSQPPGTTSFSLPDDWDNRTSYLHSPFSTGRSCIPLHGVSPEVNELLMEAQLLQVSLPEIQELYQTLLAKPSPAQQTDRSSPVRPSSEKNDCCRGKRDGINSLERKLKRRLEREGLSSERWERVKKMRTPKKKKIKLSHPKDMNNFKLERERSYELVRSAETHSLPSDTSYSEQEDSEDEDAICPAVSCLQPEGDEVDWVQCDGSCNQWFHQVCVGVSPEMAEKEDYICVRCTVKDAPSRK
# Chain of Calcium and integrin-binding protein 1 (Homo sapiens) (Q99828 whole entry, looked up): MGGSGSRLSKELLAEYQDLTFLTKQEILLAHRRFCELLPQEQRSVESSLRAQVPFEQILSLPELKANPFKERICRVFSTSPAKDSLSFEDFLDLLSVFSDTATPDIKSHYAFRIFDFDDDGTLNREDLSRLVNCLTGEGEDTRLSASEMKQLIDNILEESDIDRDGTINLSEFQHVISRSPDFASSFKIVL
# Chain of Single-stranded DNA cytosine deaminase (Homo sapiens) (Q9GZX7 whole entry, looked up): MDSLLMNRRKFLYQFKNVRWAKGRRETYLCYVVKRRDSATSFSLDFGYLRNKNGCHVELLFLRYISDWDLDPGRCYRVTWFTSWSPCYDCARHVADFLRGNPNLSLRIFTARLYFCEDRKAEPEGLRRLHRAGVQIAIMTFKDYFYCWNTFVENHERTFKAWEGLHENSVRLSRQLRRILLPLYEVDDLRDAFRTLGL
compound,measurement,setting,value
CS(=O)(=O)c1ccc(C(=O)Nc2ccc(Cl)c(-c3ccccn3)c2)c(Cl)c1,Potency,[1],inactive
same,Potency,[2],inactive
CS(=O)(=O)c1cccc(CNc2nc(Nc3ccc4c(c3)CCC(=O)N4)ncc2C(F)(F)F)c1,Potency,[1],inactive
same,Potency,[3],5.62 µM (active)
same,outcome,[4],inactive
same,Potency,[2],10.4 µM (active)
same,Potency,[5],inactive
CC(C)OC(=O)C1=CN(C(=O)c2ccc(F)c(F)c2)CC(C)(C)c2c1[nH]c1ccccc21,Potency,[1],inactive
same,Potency,[2],inactive
C#Cc1cccc(Nc2ncnc3cc(OCCOC)c(OCCOC)cc23)c1,Potency,[6],inactive
same,Potency,[1],inactive
same,Potency,[7],inactive
same,outcome,[8],inactive
same,outcome,[9],inactive
C[C@@H]1CN(Cc2ccc(F)cc2)[C@@H](C)CN1C(=O)c1cc2c(C(=O)C(=O)N(C)C)cn(C)c2cc1Cl,Potency,[1],inactive
same,Potency,[2],inactive
S=C(NCc1ccc2c(c1)OCO2)N1CCN(c2ncnc3c2oc2ccccc23)CC1,Potency,[1],inactive
same,Potency,[2],inactive
COc1cc(F)c(F)c(Nc2ccc(I)cc2F)c1NS(=O)(=O)C1(C[C@H](O)CO)CC1,Potency,[1],inactive
CCN(CC)CCCC(C)Nc1ccnc2cc(Cl)ccc12 (centres undefined),outcome,[1],inactive [at 10.7 µM]
same,Potency,[10],inactive
same,outcome,[11],inactive
same,outcome,[12],inactive
same,outcome,[13],inactive
same,Potency,[14],inactive
same,Potency,[3],inactive
same,outcome,[15],inactive
same,"activity change, negative = inhibition",[2],34% [at 8.44 µM]
same,Potency,[7],inactive
same,outcome,[16],inactive
same,Potency,[17],inactive
same,outcome,[9],inactive
COc1cc(Nc2ncc3c(n2)-c2ccc(Cl)cc2C(c2c(F)cccc2OC)=NC3)ccc1C(=O)O,Potency,[1],inactive
CCCS(=O)(=O)Nc1ccc(F)c(C(=O)c2c[nH]c3ncc(Cl)cc23)c1F,Potency,[6],inactive
same,Potency,[1],inactive
COc1ccc(CCN2CCN(CCCc3ccccc3)CC2)cc1OC,Potency,[1],inactive
same,Potency,[2],inactive
CN(C(=O)c1ccc(F)cc1C(F)(F)F)C1CCN(c2nnc(-c3ccnn3C)c3ccccc23)CC1,Potency,[1],inactive
same,Potency,[2],inactive
